Data: ChEMBL document CHEMBL3988442, “University of Dundee, Small-Polar-MMV Screening Library” (2021)

What was measured:
[1] = target: T1, Aspartate--tRNA(Asp/Asn) ligase (Mycobacterium tuberculosis (strain ATCC 25618 / H37Rv)) (UniProt P9WFW3); test: Assay for Asp RNA synthetase-1 from Mycobacterium tuberculosis; type: functional; design: scale not given: direction of the effect not stated beside the values; conditions: 30 µM; note: in the data most compounds retested in dose-response had high values
T1 sequence (whole entry): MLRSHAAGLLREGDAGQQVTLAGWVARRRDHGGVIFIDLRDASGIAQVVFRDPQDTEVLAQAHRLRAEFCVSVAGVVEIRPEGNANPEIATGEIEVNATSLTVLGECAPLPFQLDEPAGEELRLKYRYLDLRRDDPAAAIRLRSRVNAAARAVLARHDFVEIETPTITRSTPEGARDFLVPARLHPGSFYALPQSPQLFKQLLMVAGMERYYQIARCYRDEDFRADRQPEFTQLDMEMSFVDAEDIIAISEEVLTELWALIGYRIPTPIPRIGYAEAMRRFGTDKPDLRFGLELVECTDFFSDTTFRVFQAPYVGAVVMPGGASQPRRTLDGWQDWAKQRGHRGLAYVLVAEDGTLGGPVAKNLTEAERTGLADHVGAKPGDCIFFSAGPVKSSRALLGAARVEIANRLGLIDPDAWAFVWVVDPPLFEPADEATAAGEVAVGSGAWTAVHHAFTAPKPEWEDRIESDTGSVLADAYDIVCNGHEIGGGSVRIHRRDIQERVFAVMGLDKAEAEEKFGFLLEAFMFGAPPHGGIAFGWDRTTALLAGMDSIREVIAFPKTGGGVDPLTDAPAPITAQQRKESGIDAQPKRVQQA

[2] = target: Shiga toxin 2 (Escherichia coli O157:H7) (UniProt P09385+P09386); test: E. coli 0.157:H7 Shiga Toxin SOP - stx2 screening assay; type: functional; design: scale not given: direction of the effect not stated beside the values; conditions: 30 µM

Cc1nc(C)c(C(=O)NCCNC(=O)c2ccc(F)cc2F)s1
Percent Effect [1]: -2.04% | Percent Effect [2]: -16%

Cc1ccccc1S(=O)(=O)NC(=O)CSc1ccc2c(c1)OCCO2
Percent Effect [1]: -0.334% | Percent Effect [2]: -0.0455%

Cc1ccccc1NS(=O)(=O)c1cc2c(c(C(=O)O)c1)OCCO2
Percent Effect [1]: -0.815% | Percent Effect [2]: 29.1%

O=c1oc(-c2ccc(F)cc2)nn1CN1CCN(C2CCCC2)CC1
Percent Effect [1]: 0.546% | Percent Effect [2]: -2.79%

CCn1cnnc1C1CCN(C(=O)COCCc2ccccc2)CC1
Percent Effect [1]: -3.95% | Percent Effect [2]: -20.2%

OC(COc1ccc(F)cc1)CN1CCC(Cn2cccn2)CC1 (stereo unspecified)
Percent Effect [1]: 1.46% | Percent Effect [2]: -35.3%

O=C(CCn1ccccc1=O)Nc1ccc(I)cc1
Percent Effect [1]: 8.05% | Percent Effect [2]: -26.1%

CCn1c(NCc2ccco2)nc2c(C)nn(C)c2c1=O
Percent Effect [1]: -3.66% | Percent Effect [2]: -41.1%

CN(C)CC1CN(C(=O)NCc2ccccc2)Cc2nccn2C1 (stereo unspecified)
Percent Effect [1]: -0.114% | Percent Effect [2]: -2.62%

O=C(CC1CCCO1)NCc1ccccc1Cn1cncn1 (stereo unspecified)
Percent Effect [1]: -3.17% | Percent Effect [2]: 31.5%

CC(C)c1nc(CN(C)C2CCN(Cc3nc(C4CC4)no3)C2)no1 (stereo unspecified)
Percent Effect [1]: 5.06% | Percent Effect [2]: -26.4%

O=C(C1CC=CC1)N1C[C@@H]2[C@@H](C1)OCC(=O)N2Cc1cccnc1
Percent Effect [1]: 1.21% | Percent Effect [2]: -12.2%

CS(=O)(=O)NCC1CCCN(C(=O)Nc2ccccc2Cl)C1 (stereo unspecified)
Percent Effect [1]: -5.99% | Percent Effect [2]: 10.6%

CC(=O)N1CCC(C(=O)NCCN2CCC(C)CC2)CC1
Percent Effect [1]: 0.167% | Percent Effect [2]: 0.682%

Cc1cnn(CCNCc2csc(-c3ccc(F)cc3)n2)c1
Percent Effect [1]: -1.03% | Percent Effect [2]: 13.4%

Cc1nc(C2CCCN2Cc2ncc(C(C)C)o2)no1 (stereo unspecified)
Percent Effect [1]: -2.92% | Percent Effect [2]: -16.6%

Cc1cc(C)n(CC2CCCN2CC(=O)NC2CCOCC2)n1 (stereo unspecified)
Percent Effect [1]: -3.04% | Percent Effect [2]: -26.7%

O=C(Nc1ccc(F)cc1)N1C[C@H]2CC[C@@H]1CN(Cc1cccnc1)C2
Percent Effect [1]: 0.632% | Percent Effect [2]: -26.1%

CCC(CNC(=O)c1ccc(Br)o1)N1CCc2ccccc2C1 (stereo unspecified)
Percent Effect [1]: 1.73% | Percent Effect [2]: 8.06%

COc1cccc(S(=O)(=O)N2CCn3cnc(COCC4CC4)c3C2)c1
Percent Effect [1]: 6.08% | Percent Effect [2]: 1.15%

CC(=O)N1CCC(c2ccnc(Nc3cnccn3)n2)C1 (stereo unspecified)
Percent Effect [1]: 1.13% | Percent Effect [2]: -14.2%

O=C(Cc1ccccn1)N1CCN(CC2CC2)c2ncccc2C1
Percent Effect [1]: 5.6% | Percent Effect [2]: -12.7%

Cc1noc(C)c1CNCC1CCN(CC(O)c2ccccc2)CC1 (stereo unspecified)
Percent Effect [1]: -1.06% | Percent Effect [2]: -21.8%

Cn1ccc(CN2CCC(CO)CC2)cc1=O
Percent Effect [1]: -0.422% | Percent Effect [2]: -5.61%

CN(C)CC1CN(c2cnc3ccccc3n2)CCO1 (stereo unspecified)
Percent Effect [1]: -3.4% | Percent Effect [2]: -17.5%

Cc1cccc(CN2C[C@@H]3COC[C@]3(CNC(=O)c3ccsc3)C2)n1
Percent Effect [1]: -2.88% | Percent Effect [2]: -15.8%

COc1ccc(C2CCCN2S(=O)(=O)N(C)CC(C)C)cc1 (stereo unspecified)
Percent Effect [1]: 1.67% | Percent Effect [2]: -7.35%

O=C(c1cnccn1)N1CCCC2(COCCN(CC3CC3)C2)C1 (stereo unspecified)
Percent Effect [1]: 3.16% | Percent Effect [2]: 9.41%

c1ccc(-c2nc(CN3CCOC(Cn4cccn4)C3)no2)cc1 (stereo unspecified)
Percent Effect [1]: -1.51% | Percent Effect [2]: 4.08%

O=C(CC1CC1)N1CC[C@H]2[C@@H]1CCC(=O)N2c1cccnc1
Percent Effect [1]: -4.48% | Percent Effect [2]: -0.916%

COc1ccc(CCC(=O)NC2CCC(O)CC2)cc1OC (stereo unspecified)
Percent Effect [1]: -2.67% | Percent Effect [2]: 33%

CC(=O)c1cn(CCC(=O)N[C@H](C(=O)O)C(C)C)c2ccccc12
Percent Effect [1]: -1.95% | Percent Effect [2]: -36.7%

CCc1nc(C2CCCN2CCc2ccccn2)no1 (stereo unspecified)
Percent Effect [1]: -4.14% | Percent Effect [2]: -69%

Cc1nsc(NC(=O)N2CCC(C(C)(C)O)CC2)n1
Percent Effect [1]: 0.0141% | Percent Effect [2]: -27.4%

C=Cn1ncc(CN2C[C@@H]3CCCN3C[C@H]2CCSC)c1C
Percent Effect [1]: 1.89% | Percent Effect [2]: -18.3%

Cc1nc([C@@H]2C[C@@H]3CCN(C(=O)Cc4ccsc4)C[C@H]3O2)no1
Percent Effect [1]: -2.49% | Percent Effect [2]: 2.89%

CC(Cc1ccco1)NC(=O)Nc1cnn(CC(N)=O)c1 (stereo unspecified)
Percent Effect [1]: 2.29% | Percent Effect [2]: -8.5%

CNC(=O)[C@H]1C[C@@H]2CN(C(=O)c3ccco3)C[C@@H]2N1S(C)(=O)=O
Percent Effect [1]: -2.01% | Percent Effect [2]: -24.9%

Cc1ccc(-c2nnc(CNCCn3cc(C)cn3)o2)cc1
Percent Effect [1]: 2.15% | Percent Effect [2]: -42%

CC(=O)N1CCCCC1c1nc(N)ncc1-c1ccccc1 (stereo unspecified)
Percent Effect [1]: 5.78% | Percent Effect [2]: 4.38%

CS(=O)(=O)N1CCOCC2(CN(Cc3ccsc3)CCO2)C1 (stereo unspecified)
Percent Effect [1]: -4.1% | Percent Effect [2]: 7.57%

Cc1ccc(S(=O)(=O)N2C[C@H]3C[C@H](NC(=O)c4ccnn4C)[C@H]3C2)cc1
Percent Effect [1]: 0.283% | Percent Effect [2]: 8.81%

CSCCC(=O)N1CCC(Oc2cc(C)ccc2F)(C(=O)O)CC1
Percent Effect [1]: -1.34% | Percent Effect [2]: -3.19%

CNS(=O)(=O)c1cccc(C(C)NCc2nccn2C(C)C)c1 (stereo unspecified)
Percent Effect [1]: -2.07% | Percent Effect [2]: -29.6%

CCC(=O)N1CCC(Cc2nccnc2Nc2ccccn2)CC1
Percent Effect [1]: -0.309% | Percent Effect [2]: 11.3%

CC1CN(C)c2ccccc2CN1C(=O)c1ccc[nH]1 (stereo unspecified)
Percent Effect [1]: 4.95% | Percent Effect [2]: -9.14%

Cc1cnn(CCNCC(O)COc2c(C)ccc(C)c2C)c1 (stereo unspecified)
Percent Effect [1]: 1.91% | Percent Effect [2]: -6.89%

CC[C@H](C)[C@H](NC(=O)Cc1csc(-c2cccc(Cl)c2)n1)C(=O)O
Percent Effect [1]: 4.59% | Percent Effect [2]: -17.1%

COc1ccccc1CC1CCCN(CC(N)=O)C1 (stereo unspecified)
Percent Effect [1]: -3.29% | Percent Effect [2]: 28.2%

O=C(c1ccc(F)cc1)N1C[C@H]2CCC[C@@]2(COCc2ccccn2)C1
Percent Effect [1]: 9.3% | Percent Effect [2]: 3.92%

CN(C)CCNC(=O)c1ccc(OC2CCN(S(C)(=O)=O)CC2)c(Cl)c1
Percent Effect [1]: 1.85% | Percent Effect [2]: -25.9%

NC(=O)C1CCN(C(=O)c2cccc(CN3CCOCC3)c2)CC1
Percent Effect [1]: -1.59% | Percent Effect [2]: 3.51%

CN(C)C(=O)N1CCc2c(CNc3ncccn3)cncc2C1
Percent Effect [1]: 0.757% | Percent Effect [2]: -10.5%

O=C(NCCC1=CCCCC1)C1CCN(c2ccc3nncn3n2)CC1
Percent Effect [1]: -1.42% | Percent Effect [2]: -16.7%

CCCc1cc(=O)n(CC(N)=O)c(-n2nc(C)cc2C)n1
Percent Effect [1]: 3.6% | Percent Effect [2]: -3.82%

CNC(=O)[C@@H]1C[C@H]2CN(C(=O)c3ccco3)C[C@H]2N1C
Percent Effect [1]: -1.4% | Percent Effect [2]: -6.39%

CC(C)N1CCn2c(nc3cc(C(N)=O)ccc32)C1
Percent Effect [1]: 0.319% | Percent Effect [2]: -34%

CC(C)N(C)Cc1nnc2n1CCCN(C(=O)c1ccco1)C2
Percent Effect [1]: 1.27% | Percent Effect [2]: -12.8%

CS(=O)(=O)c1ccc(OCCNCc2ccc(F)cc2F)cc1
Percent Effect [1]: 4.17% | Percent Effect [2]: -84.6%

COc1c(CNCc2cccc(CN(C)C)c2)c(C)nn1C
Percent Effect [1]: -1.85% | Percent Effect [2]: 13.1%

CS(=O)(=O)CCSc1cccc(C#N)c1
Percent Effect [1]: 0.641% | Percent Effect [2]: 4.17%

CC(C)N1CCOCC2(CN(Cc3nccs3)CCO2)C1 (stereo unspecified)
Percent Effect [1]: 2.14% | Percent Effect [2]: -11.3%

Cc1noc(C2CCN(C(=O)CCNS(C)(=O)=O)CC2)n1
Percent Effect [1]: -0.989% | Percent Effect [2]: -13.5%

CC(C)c1ccc(CN2CCC3(CCCN(c4nncs4)C3)C2)cc1 (stereo unspecified)
Percent Effect [1]: 1% | Percent Effect [2]: 5.96%

CCc1cc(O)nc(C2CCCN2C(=O)c2cc(C)no2)n1 (stereo unspecified)
Percent Effect [1]: 7.1% | Percent Effect [2]: 1.09%

Cc1noc(C)c1CN(C)C(=O)c1ccc(NC2CC2)nc1
Percent Effect [1]: 5.06% | Percent Effect [2]: 26.3%

O=C(NCc1ccco1)[C@@H]1CCO[C@@H]2CCN(c3ccncn3)C[C@H]21
Percent Effect [1]: 1.19% | Percent Effect [2]: -15.1%

Cc1cccc(NC2CCN(C(=O)Nc3cc(C)on3)CC2)n1
Percent Effect [1]: -5.71% | Percent Effect [2]: -63.5%

O=C(CC1CN(Cc2ccccc2)CCO1)Nc1ccccc1F (stereo unspecified)
Percent Effect [1]: -4.94% | Percent Effect [2]: -0.0564%

CCN1CCC2(CCC(=O)N2Cc2cccc(C)n2)CC1
Percent Effect [1]: -3.94% | Percent Effect [2]: 1.16%

CC(O)CN1CCN(C(=O)c2cn(-c3ccccc3Cl)nn2)CC1 (stereo unspecified)
Percent Effect [1]: 3.29% | Percent Effect [2]: -10.2%

Cc1cc(C)n(C2CN(CC(O)c3ccc4c(c3)OCO4)C2)n1 (stereo unspecified)
Percent Effect [1]: -5.92% | Percent Effect [2]: 7.61%

CCN(CC)C1CCN(C(=O)NCc2c(C)noc2C)CC1
Percent Effect [1]: 0.182% | Percent Effect [2]: -1.12%
